# Results from PubChem BioAssay (EPA / NIEHS).
# Results filed as inconclusive are left out. Active and inactive are the calls of the source. The calls were made as follows: active = hit-call score of the fitted dose curve at least 0.9, where 1 is the maximum; inconclusive = response in the unintended direction; inactive = score below 0.9.
# Target: Bile acid receptor (Homo sapiens) (UniProt Q96RI1)
# Assay: OT_FXR_FXRSRC1_1440: Odyssey Thera (OT) 24-hour HEK293T Protein-Complementation Assay for Farnesoid X receptor/SRC-1 Co-activator (AID 2283384)
# Experimental: OT_FXR_FXRSRC1_1440 is a cell-based assay that uses HEK293T, a human kidney cell line, with measurements taken at 24 hours after chemical dosing in a 384-well plate.OT_FXR_FXRSRC1_1440 is one of one assay component(s) measured or calculated from the OT_FXR_FXRSRC1_1440 assay. It is designed to make measurements of protein fragment complementation, a form of binding reporter, as detected with fluorescence intensity signals by Protein-fragment Complementation technology.Data from the assay component OT_FXR_FXRSRC1_1440 was analyzed into 1 assay endpoint. This assay endpoint, OT_FXR_FXRSRC1_1440, was analyzed in the positive analysis fitting direction relative to DMSO as the negative control and baseline of activity. Using a type of binding reporter, measures of receptor for gain-of-signal activity can be used to understand the binding at the pathway-level as they relate to the gene NR1H4. Furthermore, this assay endpoint can be referred to as a primary readout, because the performed assay has only produced 1 assay endpoint. To generalize the intended target to other relatable targets, this assay endpoint is annotated to the nuclear receptor intended target family, where the subfamily is non-steroidal.
# Protein-fragment complementation assay, or PCA, is a method for the identification and quantification of protein-protein interactions. In the PCA, the proteins of interest ("bait" and "prey") are each covalently linked to fragments of a third protein (e.g. DHFR, which acts as a "reporter"). Interaction between the bait and the prey proteins brings the fragments of the reporter protein in close proximity to allow them to form a functional reporter protein whose activity can be measured.
# Chain of Bile acid receptor (Homo sapiens) (Q96RI1 whole entry, looked up): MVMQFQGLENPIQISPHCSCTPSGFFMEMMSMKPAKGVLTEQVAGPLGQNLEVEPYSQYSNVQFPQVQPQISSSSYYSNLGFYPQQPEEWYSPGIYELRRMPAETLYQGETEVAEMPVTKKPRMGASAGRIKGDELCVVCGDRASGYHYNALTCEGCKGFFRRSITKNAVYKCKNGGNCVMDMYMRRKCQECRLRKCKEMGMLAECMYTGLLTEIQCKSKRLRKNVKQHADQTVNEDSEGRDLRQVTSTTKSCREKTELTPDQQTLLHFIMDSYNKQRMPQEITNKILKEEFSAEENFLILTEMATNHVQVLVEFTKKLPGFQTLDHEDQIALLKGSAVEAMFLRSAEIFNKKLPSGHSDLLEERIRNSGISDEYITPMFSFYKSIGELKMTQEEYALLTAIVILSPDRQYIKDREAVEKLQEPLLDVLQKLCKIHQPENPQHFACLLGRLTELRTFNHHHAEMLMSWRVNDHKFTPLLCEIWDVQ
SMILES,outcome,AC50
Nc1ccn([C@@H]2O[C@H](CO)[C@@H](O)[C@@H]2O)c(=O)n1,inactive,
CCOc1ccc2[nH]cc(C(=O)NCc3ccccc3)c(=O)c2n1,inactive,
CC(C)c1nnc2ccc(-c3ocnc3-c3cc(F)ccc3F)cn12,inactive,
Cn1c(=O)c2[nH]cnc2n(C)c1=O,inactive,
c1ccc2cc3ccccc3cc2c1,inactive,
COc1cc2c(c(OC)c1OC)-c1ccc(OC)c(=O)cc1[C@@H](NC(C)=O)CC2,,0.03 µM (active)
Cc1nccn1-c1ccc(Sc2cccc(C3(C(N)=O)CCOCC3)c2)cc1,,9.64 µM (active)
CCCOc1ccc(S(=O)(=O)N2CCN(CC)CC2)cc1-c1nc2c(CC)n(Cc3ccccn3)nc2c(=O)[nH]1,inactive,
COc1cc(C(C)C)c2c(c1)S(=O)(=O)N(COc1cc(=O)n3cccc(OCCN4CCCCC4)c3n1)C2=O,,19.3 µM (active)
O=S(=O)(O)c1ccc(N=Nc2c(O)ccc3cc(S(=O)(=O)O)ccc23)cc1,inactive,
Cc1ncc([C@@H](CCCCCCc2ccc3c(n2)NCCC3)CC(=O)O)cn1,inactive,
O=C(O)[C@H](O)[C@@H](O)C(=O)O,inactive,
OC[C@H]1O[C@@](CO)(O[C@H]2O[C@H](CO)[C@@H](O)[C@H](O)[C@H]2O)[C@@H](O)[C@@H]1O,inactive,
NC(=O)N(O)[C@@H]1COc2cc(OCc3ccccc3)ccc21,inactive,
CCN(CC)C(=S)SSC(=S)N(CC)CC,inactive,
Cc1cccc(O)c1C,inactive,
CCCCCCCCCC,inactive,
O=C(O)c1ccc2c(c1)nc(C(=O)NC1CCN(C3CC3)CC1)n2Cc1cc(-c2ccc(Cl)s2)on1,inactive,
Cc1nc(-c2ccccn2)ncc1C(=O)Nn1cc(C)c2cc(F)ccc21,inactive,
O=C(O)c1cccc(C(=O)O)c1,inactive,
